In assay [1] the target is D(1A) dopamine receptor (Homo sapiens) (UniProt P21728). Kind of assay: NVS_GPCR_hDRD1: NovaScreen (NVS) G Protein-Coupled Receptor Assay for human Dopamine Receptor D1 (DRD1) (AID 2283269). In a few lines:
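HEK293-derived receptor preparation; radioligand competitive displacement; 1 h; filtration + scintillation counting. DMSO = negative control/baseline. Primary: 25 uM, duplicate; secondary: concentration–response for actives.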

For assay [2], the target named is human Neurokinin, NK2 Receptor, TACR2 (gene 6865) (UniProt P21452). Briefly: NVS_GPCR_hNK2: NovaScreen (NVS) G Protein-Coupled Receptor Assay for human Neurokinin, NK2 Receptor (AID 2283278).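 Note: actives reduce bound radioligand signal relative to DMSO baseline.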 The method in brief: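 Filter-based scintillation counting measured radioligand bound to receptor extracted from CHO cells, 4 hours after compound addition. Chemicals screened first at 25 uM in duplicate, with actives retested in concentration series relative to DMSO.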

Assay [3] addresses human Thromboxane A2 Receptor (TXA2), TBXA2R (gene 6915) (UniProt P21731). Briefly: NVS_GPCR_hTXA2: NovaScreen (NVS) G Protein-Coupled Receptor Assay for human Thromboxane A2 Receptor (TXA2) (AID 2283282).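 Note: actives reduce bound radioligand signal relative to DMSO baseline.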 In a few lines: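 Human platelet-derived receptor preparation incubated with test chemical and radiolabelled ligand for 1 hour, cell-free. Bound label was separated by filtration and counted; displacement relative to DMSO controls gave activity, screened at 25 uM, then titrated.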

Assay [4] deals with human Orphanin, Opioid Related Nociceptin Receptor 1 (ORL1), OPRL1 (gene 4987) (UniProt P41146). Briefly: NVS_GPCR_hORL1: NovaScreen (NVS) G Protein-Coupled Receptor Assay for human Orphanin, Opioid Related Nociceptin Receptor 1 (ORL1) (AID 2283283). In a few lines: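 Cell-free binding using HEK293-derived receptor protein: radioligand displacement measured by filter scintillation 1 hour after dosing. Primary testing at 25 uM in duplicate, followed by singleton concentration series up to 50 uM; DMSO served as negative control.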

Assay [5] concerns the target human Opioid Receptor Mu (Opiate Mu), OPRM1 (gene 4988) (UniProt P35372). Briefly: NVS_GPCR_hOpiate_mu: NovaScreen (NVS) G Protein-Coupled Receptor Assay for human Opioid Receptor Mu (Opiate Mu) (AID 2283290).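 Note: hits lower bound tracer signal versus DMSO meaning displacement of the ligand.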 The method in brief:
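CHO-derived receptor protein, cell-free; radioligand displacement, filtration + scintillation counting, read at 2.5 h. DMSO = negative control/baseline. Primary: 25 uM single conc, duplicate; secondary: concentration series.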

Assay [6] addresses mouse Cholecystokinin, CCK1 Receptor (CCKA), Cckar (gene 12425) (UniProt O08786). Kind of assay: NVS_GPCR_mCCKAPeripheral: NovaScreen (NVS) G Protein-Coupled Receptor Assay for mouse Cholecystokinin, CCK1 Receptor (CCKA) (AID 2283285). The method in brief:
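Chemicals were first screened in duplicate at 25 uM, with those meeting threshold (e.g., 30% inhibition) retested in singleton concentration series to 50 uM maximum. Binding of radioligand to mouse pancreatic membranes was read after 2 h by filtration and scintillation counting.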

Assay [7] concerns the target mouse Cholecystokinin, CCK2 Receptor (CCKB), Cckbr (gene 12426) (UniProt P56481). Briefly: NVS_GPCR_mCKKBCentral: NovaScreen (NVS) G Protein-Coupled Receptor Assay for mouse Cholecystokinin, CCK2 Receptor (CCKB) (AID 2283293). In a few lines: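 Mouse forebrain membrane preparation incubated 2 h with chemical and radioligand; bound radioactivity counted after filtration. Single-concentration duplicate screen at 25 uM, then concentration series to 50 uM max for hits, DMSO as baseline.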

In assay [8] the target is human Purinergic Receptor P2Y, P2RY1 (gene 5028) (UniProt P47900). Briefly: NVS_GPCR_hPY2: NovaScreen (NVS) G Protein-Coupled Receptor Assay for human Purinergic Receptor P2Y (AID 2283281). In a few lines: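 Filtration scintillation readout of radioligand displacement on U937 extract, measured 1 h post-dosing. Single 25 uM duplicate screen, then singleton concentration series to 50 uM for chemicals passing threshold; DMSO as baseline.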

Assay [9] has as its target Muscarinic acetylcholine receptor M2 (Homo sapiens) (UniProt P08172). Kind of assay: NVS_GPCR_hM2: NovaScreen (NVS) G Protein-Coupled Receptor Assay for human Muscarinic, M2 Receptor (AID 2283273). In a few lines: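 Radioligand competition binding, cell-free, receptor from CHO; 1 h incubation; scintillation detection. Primary testing at 25 uM in duplicate.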
For assay [10], the target named is human Adrenergic, Beta 1 Receptor (Adrb1), ADRB1 (gene 153) (UniProt P08588). Briefly: NVS_GPCR_hAdrb1: NovaScreen (NVS) G Protein-Coupled Receptor Assay for human Adrenergic, Beta 1 Receptor (Adrb1) (AID 2283258). The method in brief:
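Membranes/protein extracted from human neuroepithelioma cells, radioligand competition binding read by filtration and scintillation 2 h post-dose. Single 25 uM duplicate screen, then concentration-response follow-up; DMSO as negative control.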

Assay [11] concerns the target human Adrenergic, Beta 3 Receptor (Adrb3), ADRB3 (gene 155) (UniProt P13945). Kind of assay: NVS_GPCR_hAdrb3: NovaScreen (NVS) G Protein-Coupled Receptor Assay for human Adrenergic, Beta 3 Receptor (Adrb3) (AID 2283262). In a few lines: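 A cell-free filter binding assay read by scintillation counting, with displacement of a specific radioligand measured after 1 hour. The receptor source was SK-N-MC extracts (cells pretreated with isoproterenol and 8-bromo-cAMP). Compounds were first tested at 25 uM in duplicate and then in concentration series.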

The test system of assay [12] is 5-hydroxytryptamine receptor 2C (pig). Briefly: NVS_GPCR_p5HT2C: NovaScreen (NVS) G Protein-Coupled Receptor Assay for pig Serotonin, 5-Hydroxytryptamine Receptor 2C (5HT2C) (AID 2283288). In a few lines:
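Radioligand displacement on membranes from pig choroid plexus, detected by filter scintillation counting after 1 h. Tested first at a single 25 uM in duplicate, then in concentration-response for actives; DMSO served as baseline.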

Records with an inconclusive call do not appear. Activity calls are given as the source filed them. Rule for the calls: active = hit-call score of the fitted dose curve at least 0.9, where 1 is the maximum; inconclusive = response in the unintended direction; inactive = score below 0.9.

human Opioid Receptor Mu (Opiate Mu), OPRM1 (gene 4988), sequence (P35372 whole entry, looked up): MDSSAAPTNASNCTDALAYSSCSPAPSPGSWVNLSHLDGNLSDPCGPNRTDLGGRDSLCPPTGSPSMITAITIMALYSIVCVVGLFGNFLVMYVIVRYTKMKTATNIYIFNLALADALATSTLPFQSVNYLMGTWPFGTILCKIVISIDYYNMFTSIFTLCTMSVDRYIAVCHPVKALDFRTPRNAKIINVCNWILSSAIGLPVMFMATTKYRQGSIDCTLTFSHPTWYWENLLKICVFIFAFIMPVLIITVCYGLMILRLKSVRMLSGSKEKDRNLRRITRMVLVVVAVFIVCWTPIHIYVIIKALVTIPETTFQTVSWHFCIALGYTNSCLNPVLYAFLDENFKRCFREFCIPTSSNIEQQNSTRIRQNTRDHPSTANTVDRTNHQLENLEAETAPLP
D(1A) dopamine receptor (Homo sapiens), sequence (P21728 whole entry, looked up): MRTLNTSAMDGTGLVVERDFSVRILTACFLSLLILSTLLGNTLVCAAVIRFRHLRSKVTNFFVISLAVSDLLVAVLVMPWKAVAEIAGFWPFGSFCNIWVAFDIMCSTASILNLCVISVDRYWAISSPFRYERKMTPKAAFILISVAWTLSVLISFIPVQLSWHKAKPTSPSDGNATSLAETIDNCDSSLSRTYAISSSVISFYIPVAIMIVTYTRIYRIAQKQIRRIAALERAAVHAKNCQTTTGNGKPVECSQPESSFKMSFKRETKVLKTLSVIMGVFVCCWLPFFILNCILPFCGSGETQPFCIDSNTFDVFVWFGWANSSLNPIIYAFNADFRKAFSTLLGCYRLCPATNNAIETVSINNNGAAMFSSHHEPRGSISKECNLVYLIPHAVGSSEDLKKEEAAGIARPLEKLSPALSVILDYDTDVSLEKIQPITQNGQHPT
human Neurokinin, NK2 Receptor, TACR2 (gene 6865), sequence (P21452 whole entry, looked up): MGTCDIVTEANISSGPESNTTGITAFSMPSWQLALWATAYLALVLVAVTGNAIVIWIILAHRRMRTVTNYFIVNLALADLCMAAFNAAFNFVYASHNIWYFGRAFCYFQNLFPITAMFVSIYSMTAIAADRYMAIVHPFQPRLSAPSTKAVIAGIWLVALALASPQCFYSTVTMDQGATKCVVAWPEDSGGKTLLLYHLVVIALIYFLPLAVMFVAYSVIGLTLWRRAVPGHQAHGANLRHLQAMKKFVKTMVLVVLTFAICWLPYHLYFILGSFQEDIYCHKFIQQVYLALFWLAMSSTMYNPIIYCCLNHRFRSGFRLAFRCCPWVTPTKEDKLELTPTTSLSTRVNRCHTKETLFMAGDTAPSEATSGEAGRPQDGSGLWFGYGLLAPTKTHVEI
human Thromboxane A2 Receptor (TXA2), TBXA2R (gene 6915), sequence (P21731 whole entry, looked up): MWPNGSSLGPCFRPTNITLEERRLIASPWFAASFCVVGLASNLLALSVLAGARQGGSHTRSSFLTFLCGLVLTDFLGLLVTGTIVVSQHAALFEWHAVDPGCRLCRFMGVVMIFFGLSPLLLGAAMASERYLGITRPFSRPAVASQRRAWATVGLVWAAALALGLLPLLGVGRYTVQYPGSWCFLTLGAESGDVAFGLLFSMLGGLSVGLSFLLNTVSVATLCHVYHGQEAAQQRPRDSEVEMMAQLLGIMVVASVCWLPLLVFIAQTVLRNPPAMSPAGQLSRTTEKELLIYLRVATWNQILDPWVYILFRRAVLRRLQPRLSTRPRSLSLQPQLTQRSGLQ
Muscarinic acetylcholine receptor M2 (Homo sapiens), sequence (P08172 whole entry, looked up): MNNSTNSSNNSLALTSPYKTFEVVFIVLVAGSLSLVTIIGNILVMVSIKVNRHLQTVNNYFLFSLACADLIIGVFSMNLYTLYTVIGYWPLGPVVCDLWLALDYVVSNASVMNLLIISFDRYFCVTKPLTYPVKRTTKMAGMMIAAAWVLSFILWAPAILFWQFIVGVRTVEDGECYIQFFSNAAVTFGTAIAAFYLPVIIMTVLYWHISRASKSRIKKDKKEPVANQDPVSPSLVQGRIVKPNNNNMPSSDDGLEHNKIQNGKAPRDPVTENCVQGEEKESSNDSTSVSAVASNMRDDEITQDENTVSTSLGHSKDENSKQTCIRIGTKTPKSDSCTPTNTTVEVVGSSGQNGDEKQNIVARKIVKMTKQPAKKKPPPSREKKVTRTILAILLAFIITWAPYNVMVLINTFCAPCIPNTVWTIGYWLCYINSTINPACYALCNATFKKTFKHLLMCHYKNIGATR
human Purinergic Receptor P2Y, P2RY1 (gene 5028), sequence (P47900 whole entry, looked up): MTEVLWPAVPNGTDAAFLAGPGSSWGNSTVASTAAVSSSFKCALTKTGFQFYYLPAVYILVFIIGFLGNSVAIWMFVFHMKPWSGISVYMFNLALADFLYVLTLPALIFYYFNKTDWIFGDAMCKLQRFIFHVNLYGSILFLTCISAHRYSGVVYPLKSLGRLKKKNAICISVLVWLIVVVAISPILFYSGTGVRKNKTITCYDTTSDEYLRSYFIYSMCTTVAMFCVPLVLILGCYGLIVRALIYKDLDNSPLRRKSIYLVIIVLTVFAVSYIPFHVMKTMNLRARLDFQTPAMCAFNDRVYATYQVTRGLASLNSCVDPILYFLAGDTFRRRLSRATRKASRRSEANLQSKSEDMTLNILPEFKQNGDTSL
mouse Cholecystokinin, CCK2 Receptor (CCKB), Cckbr (gene 12426), sequence (P56481 whole entry, looked up): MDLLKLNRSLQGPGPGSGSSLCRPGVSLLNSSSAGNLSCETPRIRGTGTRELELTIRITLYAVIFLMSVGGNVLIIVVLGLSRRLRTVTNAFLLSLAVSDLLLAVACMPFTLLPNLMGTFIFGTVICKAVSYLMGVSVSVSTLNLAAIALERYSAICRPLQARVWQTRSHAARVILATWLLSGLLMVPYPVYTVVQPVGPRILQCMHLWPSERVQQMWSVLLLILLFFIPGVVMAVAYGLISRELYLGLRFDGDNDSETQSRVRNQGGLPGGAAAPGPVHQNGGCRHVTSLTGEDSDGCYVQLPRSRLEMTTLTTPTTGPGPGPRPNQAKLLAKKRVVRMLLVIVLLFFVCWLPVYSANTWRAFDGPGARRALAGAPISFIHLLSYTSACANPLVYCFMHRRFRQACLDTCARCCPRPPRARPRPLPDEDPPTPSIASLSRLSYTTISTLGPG
human Adrenergic, Beta 1 Receptor (Adrb1), ADRB1 (gene 153), sequence (P08588 whole entry, looked up): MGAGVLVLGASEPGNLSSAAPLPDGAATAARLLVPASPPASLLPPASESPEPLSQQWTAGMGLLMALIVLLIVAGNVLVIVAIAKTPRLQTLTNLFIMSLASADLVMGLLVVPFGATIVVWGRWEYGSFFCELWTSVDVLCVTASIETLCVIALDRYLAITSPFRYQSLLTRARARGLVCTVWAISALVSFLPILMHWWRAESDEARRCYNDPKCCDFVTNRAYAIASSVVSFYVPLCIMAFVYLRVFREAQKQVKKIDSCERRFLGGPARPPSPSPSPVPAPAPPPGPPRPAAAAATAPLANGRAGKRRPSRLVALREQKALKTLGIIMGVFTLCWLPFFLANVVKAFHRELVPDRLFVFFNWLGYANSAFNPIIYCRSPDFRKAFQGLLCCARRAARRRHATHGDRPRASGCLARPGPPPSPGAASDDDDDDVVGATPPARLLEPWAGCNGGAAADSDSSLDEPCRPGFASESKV
human Orphanin, Opioid Related Nociceptin Receptor 1 (ORL1), OPRL1 (gene 4987), sequence (P41146 whole entry, looked up): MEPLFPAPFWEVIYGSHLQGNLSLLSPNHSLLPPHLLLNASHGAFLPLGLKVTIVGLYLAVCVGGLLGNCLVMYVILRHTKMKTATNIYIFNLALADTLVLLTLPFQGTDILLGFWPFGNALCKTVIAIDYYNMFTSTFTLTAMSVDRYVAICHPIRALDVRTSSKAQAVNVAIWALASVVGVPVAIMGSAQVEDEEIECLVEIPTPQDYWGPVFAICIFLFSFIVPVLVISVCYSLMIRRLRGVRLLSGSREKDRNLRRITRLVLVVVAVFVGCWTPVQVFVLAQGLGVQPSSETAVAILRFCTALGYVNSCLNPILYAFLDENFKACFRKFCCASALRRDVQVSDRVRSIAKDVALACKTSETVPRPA
human Adrenergic, Beta 3 Receptor (Adrb3), ADRB3 (gene 155), sequence (P13945 whole entry, looked up): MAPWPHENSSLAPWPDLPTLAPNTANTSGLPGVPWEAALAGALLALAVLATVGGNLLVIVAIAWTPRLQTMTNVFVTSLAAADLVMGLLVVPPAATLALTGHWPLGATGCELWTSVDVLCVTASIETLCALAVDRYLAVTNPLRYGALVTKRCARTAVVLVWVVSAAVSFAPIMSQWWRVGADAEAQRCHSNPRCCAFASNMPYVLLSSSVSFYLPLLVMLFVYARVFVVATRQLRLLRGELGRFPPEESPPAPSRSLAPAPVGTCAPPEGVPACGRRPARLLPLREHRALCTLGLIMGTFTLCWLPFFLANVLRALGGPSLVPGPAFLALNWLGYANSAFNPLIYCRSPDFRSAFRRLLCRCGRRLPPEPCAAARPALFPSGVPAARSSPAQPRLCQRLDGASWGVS
mouse Cholecystokinin, CCK1 Receptor (CCKA), Cckar (gene 12425), sequence (O08786 whole entry, looked up): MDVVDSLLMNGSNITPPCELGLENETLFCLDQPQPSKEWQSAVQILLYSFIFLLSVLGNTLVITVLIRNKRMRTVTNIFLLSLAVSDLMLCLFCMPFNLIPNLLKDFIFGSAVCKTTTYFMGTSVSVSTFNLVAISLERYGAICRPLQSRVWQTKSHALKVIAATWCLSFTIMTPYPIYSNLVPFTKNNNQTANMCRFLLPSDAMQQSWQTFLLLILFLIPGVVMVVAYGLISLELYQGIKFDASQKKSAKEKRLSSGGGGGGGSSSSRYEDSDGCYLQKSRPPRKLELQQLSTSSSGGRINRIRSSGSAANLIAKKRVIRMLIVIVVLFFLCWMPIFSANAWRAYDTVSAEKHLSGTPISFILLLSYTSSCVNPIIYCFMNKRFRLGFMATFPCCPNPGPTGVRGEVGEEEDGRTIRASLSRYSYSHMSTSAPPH

Take `CC(C)(C)c1cc([N+](=O)[O-])cc(C(C)(C)C)c1O`: in [1], the outcome was inactive.

Consider `Cc1ccc(OP(=O)(Oc2ccc(C)cc2C)Oc2ccc(C)cc2C)c(C)c1`, for which the AC50 (commonly the concentration at which the activity in the assay is half-maximal) in assay [1] is 14.3 µM (active); in assay [2], 8.63 µM (active).

Take `CCOP(=O)(OCC)OC(=CCl)c1ccc(Cl)cc1Cl`: in [3], the AC50 is 0.35 µM (active). As for `Oc1cccc(-c2ccccc2)c1`, the molecule was classed as inactive in assay [3]. As for `N#CCCC(Br)(C#N)CBr` (centres undefined), the AC50 in assay [1] was 11 µM (active); in assay [3], 0.594 µM (active); in [4], 4.83 µM (active); in assay [5], 20.6 µM (active). On to `Oc1ccc(Cc2ccc(O)cc2)cc1`, for which the molecule was called inactive in assay [1] and in [3]. As to `O=C(N[C@H]1CN2CCC1CC2)c1ccc2c(c1)OCCO2`, the result in assay [3] and in [6] was inactive. For the molecule `Oc1c(Cl)cc(Cl)cc1Cl`, the outcome in assay [7] was inactive.

`CCN(N=O)C(N)=O`: in assay [2], the outcome was inactive.

For the molecule `CCOP(=O)(OCC)SCCSCC`, the molecule was classed as inactive in assay [5].

For `O=[N+]([O-])c1ccc(Nc2ccccc2)cc1`, in assay [1], the AC50 is 8.91 µM (active). As for `N#Cc1ccccc1N`, the molecule was called inactive in assay [1]. For the molecule `Cc1cc(Cl)ccc1OC(C)C(=O)O` (centres undefined), the molecule was called inactive in assay [8]. Regarding `OCCN(CCO)CCO`, in assay [9], the outcome was inactive. In the case of `CCCCCCCCCCCCN(C)C`, the call in [1] was inactive. Moreover, in assay [9], the AC50 was 22.6 µM (active).

Consider `CCOC(=O)C(SP(=S)(OC)OC)c1ccccc1` (centres undefined), for which the outcome in assay [2] was inactive. On to `O=C(O)COc1cc(Cl)c(Cl)cc1Cl`, for which the molecule was called inactive in assay [3].

On to `O=C(O)C1(c2ccc3c(c2)OC[C@H](Cc2ccc(-c4ccccc4)cc2)[C@H]3O)CCCC1`, for which the AC50 in assay [10] is 25 µM (active). For the same molecule, the molecule was called inactive in assay [11].

As to `OC(Cc1ccccc1Cl)(Cn1[nH]cnc1=S)C1(Cl)CC1` (centres undefined), in assay [1], the call was inactive. The AC50 in assay [2] is 15.3 µM (active). For the molecule `CCCCCCCCCCBr`, the molecule was classed as inactive in assay [1]. In the case of `c1ccc2sc(SNC3CCCCC3)nc2c1`, the values for the AC50 in assay [2] and in assay [3] were 0.0784 µM (active) and 1.12 µM (active), respectively. `COC(=O)Nc1cccc(OC(=O)Nc2cccc(C)c2)c1`: the AC50 in assay [12] is 25 µM (active). For `O=S(=O)(C(Cl)(Cl)Cl)C(Cl)(Cl)Cl`, the AC50 in [1] was 13.8 µM (active); in [5], 7.84 µM (active).

The values are drawn from PubChem BioAssay (EPA / NIEHS).
